Compound activity (PubChem BioAssay)
Sampled rows, rich in hits. Any-hit rate of the full collection: about 10%.
ROMK mod: human ROMK K+ channel modulation, primary screen; P48048; Tet-inducible ROMK, thallium flux fluorescence; actives lie on both sides; B-score at 10 µM; 130,000 tested, 2% active; AID 1918;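 active = signal ratio slope over the read window, or its plate-corrected B-score, at least 3 SD from the plate mean, either direction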;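 also: B-score of the F/F0 ratio slope over 7 to 12 s after thallium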
L major viab: inhibitors of Leishmania major promastigote growth. Leishmania major promastigotes, resazurin fluorescence viability. AID 1063. 200,000 tested, 9% active. inhibition, % at 10 µM; in the data active = inhibition above about 50%;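 also: promastigotes grown with compound for 44 hours at 28 °C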
Insulin prom inh: TRM-6 insulin promoter activity inhibition. 130,000 tested, 0.9% active. inhibition, % at 2 µM. TRM-6 cells (human fetal islet line), insulin promoter-eGFP reporter, imaging; reporter expression induced with tamoxifen. AID 1273;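 active = inhibition above the mean plus 3 SD, with well images judged a real hit on visual review, cut at about 60% in these data, passing the limit was not always enough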
p97 inhibitor: inhibitors of human p97 ATPase | P55072 | 220,000 tested, 0.42% active | inhibition, % at 8 µM | recombinant p97 ATPase, Kinase-Glo ATP luminescence, 3 h | AID 1481; in the data active = inhibition above about 15%;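 also: 0% = DMSO vehicle and 100% = wells lacking enzyme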
Target sequence (P55072 whole entry, looked up): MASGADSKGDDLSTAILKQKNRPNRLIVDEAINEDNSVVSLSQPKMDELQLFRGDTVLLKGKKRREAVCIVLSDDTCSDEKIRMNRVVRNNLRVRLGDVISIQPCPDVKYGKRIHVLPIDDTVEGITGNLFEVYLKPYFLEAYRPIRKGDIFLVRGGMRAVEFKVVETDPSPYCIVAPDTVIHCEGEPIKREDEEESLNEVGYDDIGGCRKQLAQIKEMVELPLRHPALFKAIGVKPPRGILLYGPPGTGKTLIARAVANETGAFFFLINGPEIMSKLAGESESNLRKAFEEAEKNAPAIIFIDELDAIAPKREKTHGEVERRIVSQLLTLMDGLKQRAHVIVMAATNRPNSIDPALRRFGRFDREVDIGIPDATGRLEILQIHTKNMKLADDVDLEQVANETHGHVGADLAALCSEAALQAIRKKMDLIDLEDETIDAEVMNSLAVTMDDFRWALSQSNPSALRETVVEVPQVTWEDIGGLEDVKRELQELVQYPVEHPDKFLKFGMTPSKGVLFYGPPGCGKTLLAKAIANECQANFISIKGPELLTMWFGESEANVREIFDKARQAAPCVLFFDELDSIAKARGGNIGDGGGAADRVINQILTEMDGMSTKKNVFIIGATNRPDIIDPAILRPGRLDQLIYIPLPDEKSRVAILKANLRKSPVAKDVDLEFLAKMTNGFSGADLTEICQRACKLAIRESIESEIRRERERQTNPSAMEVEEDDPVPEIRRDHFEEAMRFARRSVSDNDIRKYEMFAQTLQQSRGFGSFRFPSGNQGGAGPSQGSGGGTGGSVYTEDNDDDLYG
bCat KO growth: beta-catenin-lacking colon tumor cell growth suppression | HCT116 beta-catenin knockout viability, CellTiter-Glo, 60 h; active compounds read low | viability, % at 10 µM | 140,000 tested, 1.5% active | AID 818;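 active = viability at or under a set limit, the compound median less 4 SD, cut at about 6% in these data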;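 also: 0% = Hyamine 1622 control at 20 µM and 100% = untreated cell control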
PTEN del growth: PTEN-deleted cell growth suppression; HCT116 PTEN-null viability, CellTiter-Glo, 60 h; active compounds read low; 140,000 tested, 1.2% active; viability, % at 10 µM;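 active = viability at or below a set limit, 4 SD under the median of all tested compounds, cut at about 3.7% in these data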;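 also: PTEN knockout HCT116 line with beta catenin targeted HCT116 as companion control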
Lmaj promast 1uM: inhibitors of Leishmania major promastigote growth, repeat at 1 uM; shares compounds with L major viab; L. major promastigote growth, resazurin fluorescence, 48 h; inhibition, % at 1 µM; 1,100 tested, 13% active; AID 1258;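 active = inhibition above about 50% in both repeat tests, limit read from the data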
* = called active by the depositor; i = inactive; ? = inconclusive; / = no result given.

SMILES	ROMK mod	L major viab	Insulin prom inh	p97 inhibitor	bCat KO growth	PTEN del growth	Lmaj promast 1uM
COc1ccc(NC(=O)/C(Cl)=C(/Cl)S(=O)Cc2ccccc2Cl)cn1 (centres undefined)	/	101*	i	15*	/	/	100*
CCn1c2ccccc2c2nn(C)c(=N)nc21	/	96*	3	4	79	76	30
Cc1ccc(-c2onc3ccc(C=O)cc23)cc1	-0.3	81*	38	5	25	36	-11
S=C(NCc1ccccn1)Nc1ccc(Cl)cc1	/	-4	17	-5	98	104	/
O=C(CN1CCN(c2ccccc2F)CC1)N1N=CCC1c1ccccc1 (centres undefined)	/	-8	17	-6	96	88	/
Cc1cc(N)n(-c2ccccn2)n1	/	/	/	-1	/	/	/
CCCOc1ccc(N)cc1N	0.99	74*	/	13	94	81	-14
CCCN(CCC)c1nc2ccccc2n2c(C)nnc12	-1.3	82*	-12	-10	86	84	-9
COc1ccc(C(=O)Oc2cc(C)[nH]c(=O)c2[N+](=O)[O-])cc1	0.52	-7	32	5	90	103	/
Cc1ccc(S(=O)(=O)c2c(C)nn(-c3ccccc3)c2OC(=O)c2ccc(Br)o2)cc1	/	53*	-29	2	100	100	-21
ONC=Nc1cccc2nonc12	0.31	-5	/	11	102	96	/
CCOC(=O)c1ccc(NC(=S)N2CCSC2c2ccc(Cl)cc2)cc1 (centres undefined)	/	60*	/	-1	75	64	-11
O=C(COC(=O)c1ccccc1O)Nc1cccnc1Cl	/	46	18	3	93	90	/
O=C1NCCN(Cc2cccc(Oc3ccccc3)c2)C1CC(=O)N1CCCO1 (centres undefined)	-1.2	-6	0	-1	/	/	/
CCCCSc1nnc(-c2ccc(C)cc2)c2ccccc12	0.44	91*	?	-1	64	54	5
CCN1C(=O)NC2=C(C(=O)c3ccccc32)C1c1ccccc1F (centres undefined)	-0.34	100*	/	0	92	82	29
CCCNC(=O)c1nc(C)n(-c2cc(Cl)ccc2Cl)n1	-1.4	2	/	3	/	/	/
Cc1[nH]c2c(Br)cccc2c1[C@H]1[C@@H](CC#N)C1(C)C	/	99*	3	-1	89	91	4
CC1(C)CC(=O)C=C(NCCN2CCN(C(=S)NC3CCCCC3)CC2)C1	/	/	/	6	/	/	/
O=S1(=O)N=C(Nc2ccc(O)c(CN3CCCCC3)c2)c2ccccc21	-0.039	55*	15	13	96	100	-2
Fc1ccccc1N1CC(c2ccccc2)C(c2cccs2)=N1 (centres undefined)	1.1	-1	-28	6	82	72	/
O=c1nc(N/N=C/C=C/c2ccccc2)cn[nH]1	-0.22	/	/	1	/	/	/
C#CCNC(=O)C1=C[C@@H](C2CC2)C[C@@H](OCc2ccc(CO)cc2)O1	/	-1	/	0	/	/	/
CC(C)(C)C(=O)COC(=O)c1cccc(NC(=O)c2ccco2)c1	-0.66	-3	47	1	96	100	/
CCN(CC)CCOc1cc2c(nn1)Oc1ccccc1N2C	-0.35	100*	-27	8	87	99	9
SMILES	ROMK mod	L major viab	Insulin prom inh	p97 inhibitor	bCat KO growth	PTEN del growth	Lmaj promast 1uM
CCOc1cc(CN2CCSCC2)ccc1O	/	20	-72	0	98	90	/
CN(C)c1ccc(C(=O)Nc2nnc(-c3ccc(Cl)cc3)o2)cc1	/	49	/	5	13	6	/
Cn1cccc1Cc1nnc(SCC(=O)Nc2ccc(F)cc2)n1CCc1ccccc1	/	56*	/	2	78	61	-9
COC(=O)CSc1nc(C)c2c(n1)CCCC2	0.98	-6	27	1	/	/	/
CCN(CC(O)Cn1c2ccccc2c2ccccc21)S(=O)(=O)c1ccc(C)cc1 (centres undefined)	-1.3	100*	-29	1	75	58	-10
O=C(CSc1nnc(C2CC2)n1Cc1ccco1)NCC(F)(F)F	-0.7	-6	/	2	/	/	/
O=C(c1ccc(Cn2c(=O)[nH]c3ccccc3c2=O)cc1)N1CCN(c2ccccc2)CC1	1.7	94*	-91	1	62	58	14
CCOC(=O)N1CCN(C(=O)c2ccc3c(c2)sc2nc(-c4ccccc4)cn23)CC1	/	58*	-100	-5	87	93	2
O=C1N/C(=N\N=C\c2ccc3ncccc3c2)SC1Cc1ccc(SC(F)F)cc1 (centres undefined)	0.12	1	-5	1	88	85	/
Cc1ccc(S(=O)(=O)/N=C(\CCl)N2CCOCC2)cc1	-1.1	87*	-129	3	54	57	49
O=c1cc(CN2CC(O)Cc3ccc4ccccc4c32)nc2sccn12 (centres undefined)	-1.2	40	/	-4	/	/	/
C=CCn1c(SCC(=O)N2CCc3ccccc3C2)nc2sc(C)c(C)c2c1=O	/	4	3	5	78	67	/
CCOc1ccc(C(c2c(C)[nH][nH]c2=O)c2c(C)[nH][nH]c2=O)cc1OC	/	20	39	1	93	92	/
C=CCc1c(C)nc(SC)nc1Nc1ccc(C)cc1	-0.13	97*	/	2	86	87	25
CNC(=O)CN(c1cc([N+](=O)[O-])ccc1OC)S(C)(=O)=O	0.35	44	24	7	91	103	/
O=[N+]([O-])c1ccc(NNC(=S)Nc2ccc(F)cc2)cc1	/	101*	-41	-2	67	78	79*
Cc1[nH]nc(SCC(=O)N(C)c2ccccc2)c1[N+](=O)[O-]	1.3	5	/	2	/	/	/
C=CCOc1nc(N2CCCC2)nc(N2CCCC2)n1	/	96*	-12	0	89	110	-9
COC(=O)c1ccccc1N1CCS(=O)(=O)CC1	0.55	-7	-95	1	/	/	/
Nc1c(C(O)(C(F)(F)F)C(F)(F)F)cc(C(O)(C(F)(F)F)C(F)(F)F)c2ccccc12	0.9	100*	-24	8	20	21	-7
CCOC(=O)N1CCN(C(=O)c2ccc(Oc3ccc([N+](=O)[O-])cc3)cc2)CC1	-2.4	-3	/	2	/	/	/
CNc1ccccc1C(C)(C)c1cc(-c2cccc(Br)c2)no1	-0.08	99*	/	-2	/	/	88*
O=C(/C=C/c1ccc(F)cc1)N1CC[C@@]2(O)CCCC[C@H]2C1	/	/	/	-1	/	/	/
c1cc2c(cc1C1CCCCC1)c1c3n2CCN=C3CCC1	-0.53	101*	-81	-1	2.1*	10	15
O=C(/C=C1\NC2(CCCC2)Cc2ccccc21)N1CCOCC1	-1.6	88*	-57	1	85	86	-2
Cc1ccc2c(c1)C1C=CCC1C(C(=O)O)N2 (centres undefined)	1.2	6	-164	9	87	95	/
